From PubChem BioAssay AID1022 (Emory University Molecular Libraries Screening Center, 2008)
About 3,300 (1.5%) of roughly 220,000 compounds were called active. The sample holds actives, similar compounds and a random draw of the others, so the mix is not that of the screen. Unmarked numbers belong to inactive results.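 The calls were made as follows: active = compounds that cut the protein-peptide binding signal by more than 50% relative to plate controls in a single-dose test; inactive = the rest.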

molecular target: Induced myeloid leukemia cell differentiation protein Mcl-1 (Homo sapiens) (UniProt Q07820); assay: disruptors of Mcl-1 and Noxa BH3 peptide – biochemical, TR-FRET, 1536-well, primary screen (AID 1022); settings: TR-FRET Mcl-1/Noxa peptide binding, 2 h; at 21.7 µM; hits give high values;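 also: His-tagged Mcl-1 with rhodamine Noxa BH3 peptide and terbium anti-His antibody; 0% = Mcl-1 plus Noxa peptide wells and 100% = peptide-only wells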
Sequence (Q07820 whole entry, looked up): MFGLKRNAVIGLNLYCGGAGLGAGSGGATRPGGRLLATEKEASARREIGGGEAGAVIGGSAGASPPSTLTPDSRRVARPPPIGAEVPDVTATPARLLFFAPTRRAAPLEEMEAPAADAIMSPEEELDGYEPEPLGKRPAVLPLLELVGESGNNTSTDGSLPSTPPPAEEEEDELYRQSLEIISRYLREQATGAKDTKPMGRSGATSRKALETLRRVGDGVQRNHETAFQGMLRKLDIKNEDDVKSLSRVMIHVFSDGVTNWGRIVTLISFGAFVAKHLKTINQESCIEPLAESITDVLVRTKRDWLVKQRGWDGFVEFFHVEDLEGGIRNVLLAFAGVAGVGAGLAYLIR

Row | SMILES | inhibition
1 | COC(=O)CC1=NN(c2nc(C)cc(C)n2)C(=O)C1 | 68% (active)
2 | COc1ccc(CCNC(=O)C(Sc2ccccn2)c2ccccc2)cc1OC (stereo not given) | -11.6%
3 | O=C(Nc1nnc(SCc2ccccc2)s1)c1ccco1 | -9.36%
4 | O=C(NC1CC1)c1ccc2c(c1)NC(=O)c1ccccc1S2 | -14.5%
5 | O=S(=O)(c1ccc(Cl)cc1)N1CCCN(c2ccc(C(F)(F)F)cn2)CC1 | 15.1%
6 | C=CCn1c2ccccc2c2nnc(SC(CC)C(=O)Nc3nc(C)c(C(=O)OCC)s3)nc21 (stereo not given) | 11.2%
7 | O=c1c(-c2ccc(Cl)cc2)[n+]([O-])c2ccccc2n1OCc1nc2ccccc2[nH]1 | -16.2%
8 | Cc1nc2ccccc2nc1N/N=C/c1ccc(O)cc1O | -26.1%
9 | Cc1ccc(C(=O)Nc2cccc3ncccc23)cc1[N+](=O)[O-] | 10.6%
10 | O=S(=O)(NCCc1csc(-c2ccccc2)n1)c1cccnc1 | -1.4%
11 | CN(C)CCCNC(=O)c1ccc2[nH]c3ccccc3c2c1 | 3.04%
12 | COC(=O)CC1=NN(c2ccccc2)C(=O)C1 | 19.1%
13 | O=C(Nc1ccccc1)N1CCN(C2c3ccccc3-c3ccccc32)CC1 | -0.05%
14 | CC(C)c1ccc2c(c1)c(SC(C)(C)C)c(CC(C)(C)C(=O)O)n2Cc1ccc(Cl)cc1 | 68.7% (active)
15 | Cc1ccc(Nc2nc(Cl)c(C=O)s2)cc1 | 10.2%
16 | O=C(CCn1nnc2ccccc2c1=O)N[C@@H](Cc1c[nH]c2ccccc12)C(=O)O | 18.9%
17 | O=C(NNC(=S)Nc1ccc(F)cc1)[C@H]1C[C@@H]1c1ccccc1 | -82.4%
18 | Cc1c(NC(=O)CN2C(=O)C(=O)N(Cc3ccccc3)C2=O)c(=O)n(-c2ccccc2)n1C | 8.51%
19 | O=C(O)/C=C/C(=O)NNc1ccc([N+](=O)[O-])cc1 | 54.4% (active)
20 | O=C(NCCCN1CCN(c2ccc(F)cc2)CC1)Nc1ccc([N+](=O)[O-])cc1 | 52% (active)

Row | SMILES | inhibition
21 | COC(=O)c1scc(C)c1NC(=O)CSc1ccc(Cl)cc1 | 2.67%
22 | CC(=O)c1c(C)[nH]c(=S)c(C#N)c1-c1ccc(F)cc1 | -4.64%
23 | COc1ccccc1-n1c(SCC(=O)O)nc2sc3c(c2c1=O)CCC3 | 12.5%
24 | CCN(CC)CCN(C(=O)c1cccc([N+](=O)[O-])c1)c1nc2ccc(OC)cc2s1 | 19.8%
25 | CSC1=NCCN1C(=O)Cc1cccc2ccccc12 | -0.87%
26 | O=C1CCCCC1C(=O)c1ccccc1 (stereo not given) | 95% (active)
27 | COC(=O)c1cn(C(=O)c2ccc(Cl)cc2)c2ccccc12 | -1.27%
28 | CCC(CC)C(=O)Nc1ccc(S(=O)(=O)Nc2nccs2)cc1 | -30.3%
29 | O=S(=O)(c1cccc(-c2nnc3n2CCCCC3)c1)N1CCOCC1 | 3.07%
30 | Cc1cc(/C=C2/C(=N)N3C(=NC2=O)SN=C3S(C)(=O)=O)c(C)n1-c1ccccc1 | 16.9%
31 | Cc1cc(=O)n2[nH]c(-c3sccc3-n3c(C)ccc3C)cc2n1 | 50.6% (active)
32 | O=C(COC(=O)c1ccc(F)cc1F)Nc1ncccn1 | 65.1% (active)
33 | O=C(NCc1ccccc1Cl)NC(=O)c1csc([N+](=O)[O-])c1 | -17.3%
34 | C/C(=N\NC(=O)CC(C)C)c1c(C(F)(F)F)[nH]n(-c2nc3ccccc3s2)c1=O | -81.1%
35 | Oc1c(Cl)cc(Cl)c(Cl)c1Cc1c(O)c(Cl)cc(Cl)c1Cl | 104% (active)
36 | CC(C)C(NC(=O)c1ccc(Cl)cc1)C(=O)O (stereo not given) | 1.56%
37 | CSC1=N/C(=C\c2ccc3c(c2)OCO3)C(=O)S1 | 5.49%
38 | CC(C)Cc1nnc(NC(=O)CCC(=O)Nc2ccc3cn[nH]c3c2)s1 | 32.1%
39 | O=C(NCCCc1ccccc1)C1CCC(CNc2c(N3CCCCC3)c(=O)c2=O)CC1 (stereo not given) | -3.38%
40 | O=C(Nc1n[nH]c(C(F)(F)F)n1)c1cccs1 | 1.44%

Row | SMILES | inhibition
41 | O=C(Nc1ccc(F)cc1F)N1CCCN(CCOc2ccccc2)CC1 | 9.38%
42 | CCOC(=O)c1cn[nH]c1NC(=S)Nc1ccccc1 | 18.3%
43 | CS(=O)(=O)c1ccc2c(c1)SC1=NC(=O)/C(=C/c3ccco3)C(=N)N12 | 103% (active)
44 | CCn1cc(C(=O)N2CCN(Cc3ccc4c(c3)OCO4)CC2)c2cc(OC)c(OC)cc2c1=O | 4.25%
45 | COC(=O)c1nc(NC(=O)c2ccc(Cl)cc2)n[nH]1 | -8.02%
46 | COC(=O)N(NC(=O)C(O)(C(C)C)C(C)C)c1ccccc1 | -6.13%
47 | Cc1cc2c(cc1C)N(Cc1ccccc1)C1=NCCCN12 | -4.28%
48 | CCn1c(CN2C(=O)CSc3ccccc32)n[nH]c1=S | -15.7%
49 | CCn1cc(C(=O)NCc2ccc3c(c2)OCO3)c2cc(OC)c(OC)cc2c1=O | 74.5% (active)
50 | Cc1ccc(Nc2nnc(SCC(=O)c3cc4ccccc4o3)s2)cc1C | 24.3%
51 | CCS(=O)(=O)C1=NSC2=NC(=O)/C(=C\c3cc(C)n(-c4cccc(OC)c4)c3C)C(=N)N21 | 37.6%
52 | OC(c1ccccc1)C(CN1CCOCC1)c1ccccc1 (stereo not given) | 6.74%
53 | O=C(Nc1ccc(Cl)cc1)c1ccsn1 | 11.5%
54 | O=C(CSc1ccccc1)Nc1nnc(/C=C/c2ccccc2)s1 | 9.47%
55 | CC(NC(=O)C(=O)Nc1nccs1)c1ccccc1 (stereo not given) | -15.7%
56 | CCN(CC)CCN(C(=O)c1ccc(N2C(=O)CCC2=O)cc1)c1nc2cc3c(cc2s1)OCO3 | 59.3% (active)
57 | C/C(Cc1ccccc1)=N\NC(=O)CNC(=O)c1ccccc1Cl | -7.79%
58 | Cc1nc(CNS(=O)(=O)c2cc([N+](=O)[O-])ccc2C)cs1 | -0.49%
59 | CCn1c(=O)c2cc(C(=O)Nc3cccc(C(C)=O)c3)sc2c2ccccc21 | -88.5%
60 | C=CCSC(CC)(CC)C(N)=O | -9.07%
